Screens: PubChem, National Center for Advancing Translational Sciences (NCATS)
LmPK inh – inhibitors of Leishmania mexicana pyruvate kinase; Q27686; purified LmPK, Kinase-Glo ATP luminescence, 1 h; Potency, µM (doses to about 57.5 µM), inactives show at the highest dose activity change, negative = inhibition, actives largely listed as inhibitors; actives 0.37% (n = 290,000); active means well fitted curve in the direction sought with a large enough effect; inconclusive means small, poorly fitted or top-dose-only effect, or another doubt; inactive means no such curve, though single readings can be large; an effect the other way counts as inactive or inconclusive; further: potency means the concentration at half of the fitted maximal effect; on the % scale 0 is the no-effect control and ±100 the full control effect
Target sequence (Q27686 whole entry, looked up): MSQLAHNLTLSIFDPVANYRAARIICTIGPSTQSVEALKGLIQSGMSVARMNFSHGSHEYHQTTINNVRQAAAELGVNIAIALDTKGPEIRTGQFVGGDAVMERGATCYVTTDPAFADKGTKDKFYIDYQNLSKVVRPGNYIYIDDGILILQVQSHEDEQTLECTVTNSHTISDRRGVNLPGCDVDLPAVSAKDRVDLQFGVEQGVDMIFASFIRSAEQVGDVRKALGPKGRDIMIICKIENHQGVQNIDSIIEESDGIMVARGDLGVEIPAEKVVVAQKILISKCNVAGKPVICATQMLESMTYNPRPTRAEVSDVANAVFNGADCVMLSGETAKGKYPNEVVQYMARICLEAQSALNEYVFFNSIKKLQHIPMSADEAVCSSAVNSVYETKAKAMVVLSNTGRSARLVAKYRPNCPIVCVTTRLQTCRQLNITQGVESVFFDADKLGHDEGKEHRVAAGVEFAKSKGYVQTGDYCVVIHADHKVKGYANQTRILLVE
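Pyruvate kinase activity monitored as ATP production (luciferase luminescence). Conditions: 0.1 nM enzyme, 0.5 mM PEP, 0.1 mM ADP, 1 h, RT; normalized against uninhibited and no-enzyme wells.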
Cycloheximide cs – counter-screen hit for Shiga toxin inhibitors, cycloheximide. cell reporter, cycloheximide protein synthesis inhibition counterscreen. max response, %. actives 12% (n = 300,000); in the data active means max response mostly above about 13%, no sharp cut-off; inactive means mostly below about 14%; further: read at 38.3 µM for the half of the compounds with a filed dose; 0% is about no effect
Shiga inhibitor – inhibitors of Shiga toxin in Vero cells. Vero cells, Shiga toxin protein synthesis inhibition reporter. inhibition, % at 38.7 µM. actives 9.2% (n = 290,000); in the data active means inhibition mostly above about 28%, no sharp cut-off; inactive means mostly below about 43%; further: 0% is about no effect
FBPA Giardia inh – inhibitors of Giardia lamblia fructose-1,6-bisphosphate aldolase; A8B2U2; purified Giardia FBPA; Potency, µM (doses to about 59.6 µM), inactives show at the highest dose activity, negative = inhibition, hits mostly inhibitors; actives 0.71% (n = 290,000); AID 2451; active means well fitted curve in the direction sought with a large enough effect; inconclusive means small, poorly fitted or top-dose-only effect, or another doubt; inactive means no such curve, though single readings can be large; an effect the other way counts as inactive or inconclusive; further: potency means the concentration at half of the fitted maximal effect; on the % scale 0 is the no-effect control and ±100 the full control effect; nearly all actives have a fitted effect of over 55% in size
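Giardia FBPA (40 nM reagent) was preincubated 10 min at RT with compound (up to 57.5 uM final), then substrate plus GAPDH/TPI/NAD/arsenate coupling system with diaphorase/resazurin was added; resorufin fluorescence (525/598 nm) was read after 20 min.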
NS1 function inh – blocks influenza NS1 protein function. Potency, µM (titrated, usually from 46.1 µM), for inactives: at the highest dose activity, positive = more growth. AID 2326. actives 0.4% (n = 270,000); further: potency means the concentration at half of the fitted maximal effect; actives are rising curves; nearly all actives have a fitted effect of over 50% in size
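A cell-based growth assay was used: compounds that relieve NS1-induced slow growth of budding yeast raise OD600. Assay medium was yeast nitrogen base with ammonium sulphate and -URA supplement, pH 6.0, with 2% galactose.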
Flu NS1 inh – influenza NS1 function inhibition validation; shares compounds with NS1 function inh; influenza NS1 function cell assay, 15-point titration; activity change, negative = inhibition, % at 32.9 µM; 1,400 tested, under 10 active; AID 492980; further: 0% is about no effect
* hit, by the source's call. The list is not random: actives were taken first. Their share in the collection is about 14%. Unless noted, the call rests on the fitted dose curve.

Screening COc1ccc(C)cc1S(=O)(=O)N1CCN(C(=O)c2ncoc2-c2ccccc2C)CC1 returned LmPK inh 4%, Cycloheximide cs -4, Shiga inhibitor 1, FBPA Giardia inh 2%, NS1 function inh inconclusive and Flu NS1 inh -20.
For Cc1cc(C(=O)OCC(=O)Nc2cccc(S(N)(=O)=O)c2)c2ccccc2n1 the results were LmPK inh 2%, Cycloheximide cs 0, Shiga inhibitor -3, FBPA Giardia inh -1% and NS1 function inh 3%.
O=c1cc(O)c2sc(Nc3ccc(F)cc3)nc2[nH]1 was read as LmPK inh -3%, Cycloheximide cs -2, Shiga inhibitor -15, FBPA Giardia inh inconclusive, NS1 function inh 13µM* and Flu NS1 inh 1.
`Cc1cc2cc(CNC(=O)c3ccc(C)c([N+](=O)[O-])c3)ccc2[nH]1` gave LmPK inh 3%, Cycloheximide cs 8, Shiga inhibitor -42, FBPA Giardia inh -4%, NS1 function inh 8.9µM* and Flu NS1 inh -23.
`Cc1cc(C)c2c(n1)nn1c(NCCCn3ccnc3)cc(C)nc21` gave LmPK inh 1%, Cycloheximide cs -5, Shiga inhibitor 3, FBPA Giardia inh 7% and NS1 function inh -9%.
Cc1ccc(C)n1NC(=O)c1ccccc1 was read as LmPK inh 2%, Cycloheximide cs -5, Shiga inhibitor -9, FBPA Giardia inh 4% and NS1 function inh 18%.
Cc1cc(C2=CC(C)(c3cc(C)oc3C)Nc3nc(C(F)(F)F)nn32)c(C)o1 (centres undefined) was read as LmPK inh 3%, Cycloheximide cs 28*, Shiga inhibitor 41*, FBPA Giardia inh -20%, NS1 function inh 18µM* and Flu NS1 inh 7.
For C=CCSc1nnc2c(n1)OC(c1cccnc1)N(C(C)=O)c1ccccc1-2 (centres undefined) the results were LmPK inh 0%, Cycloheximide cs 2, Shiga inhibitor -31, FBPA Giardia inh 2% and NS1 function inh -4%.
Screening O=C(COC(=O)c1ccc(N2CCCC2=O)cc1)NCc1ccco1 returned LmPK inh 2%, Cycloheximide cs 5, Shiga inhibitor -1, FBPA Giardia inh -2% and NS1 function inh -7%.
Screening CSc1ccc(C(c2c(C)[nH][nH]c2=O)c2c(C)[nH][nH]c2=O)cc1 returned LmPK inh -4%, Cycloheximide cs -1, Shiga inhibitor -4, FBPA Giardia inh -20%, NS1 function inh 3.2µM* and Flu NS1 inh inconclusive.
CCCCOc1cccc(C(=O)NC(=S)Nc2cccnc2)c1 was read as LmPK inh 1%, Cycloheximide cs 10, Shiga inhibitor -4, FBPA Giardia inh -20% and NS1 function inh 18%.
`O=C(Nc1ccccc1Oc1ccccc1)c1ccc(Br)o1` gave LmPK inh -9%, Cycloheximide cs -1, Shiga inhibitor -13, FBPA Giardia inh 8%, NS1 function inh inconclusive and Flu NS1 inh inconclusive.
For COc1ccc(N=C2S/C(=C\c3cc(C)n(C)c3C)C(=O)N2CC(C)C)cc1 the results were LmPK inh 2%, Cycloheximide cs 2, Shiga inhibitor -15, FBPA Giardia inh -5%, NS1 function inh 7.1µM* and Flu NS1 inh 7.
Screening Cn1c(/N=C/c2c(O)ccc3ccccc23)nc2ccccc21 returned LmPK inh -20%, Cycloheximide cs 69*, Shiga inhibitor 81*, FBPA Giardia inh 0.71µM*, NS1 function inh 11µM* and Flu NS1 inh inconclusive.
Screening CCc1ccc(OCCCC(=O)NCc2ccccc2)cc1 returned LmPK inh -3%, Cycloheximide cs -2, Shiga inhibitor 13, FBPA Giardia inh 8% and NS1 function inh -21%.
CCC(C)(C)n1nnnc1C(c1cc2cc(OC)c(OC)cc2[nH]c1=O)N1CCc2ccccc21 (centres undefined) was read as LmPK inh 4%, Cycloheximide cs 17, Shiga inhibitor 17, FBPA Giardia inh -24%, NS1 function inh 14µM* and Flu NS1 inh inconclusive.
`COc1ccc(CN2CCN(CCSc3ccc(C)cc3)CC2)c(OC)c1OC` gave LmPK inh -10%, Cycloheximide cs -1, Shiga inhibitor -3, FBPA Giardia inh inconclusive and NS1 function inh 8%.
N#Cc1cc2c(nc1SCC(=O)O)CCCC2 was read as LmPK inh 3%, Cycloheximide cs 3, Shiga inhibitor -19, FBPA Giardia inh 18% and NS1 function inh 1%.
For NC(N)=NC1=NC(=O)/C(=C/c2ccccc2-n2cccn2)S1 the results were LmPK inh -2%, Cycloheximide cs 6, Shiga inhibitor 11 and FBPA Giardia inh 5%.
Screening CCN(CCNC(=O)c1cccc(N2CCCC2=O)c1)c1ccccc1 returned LmPK inh -2%, Cycloheximide cs 2, Shiga inhibitor 14, FBPA Giardia inh -5% and NS1 function inh -12%.
Screening O=C(Cc1ccccc1)NCCC1=CCCCC1 returned LmPK inh 2%, Cycloheximide cs -1, Shiga inhibitor 13, FBPA Giardia inh 2% and NS1 function inh -4%.
Screening Cc1ccc([N+](=O)[O-])cc1N(CC(=O)Nc1ccc(S(=O)(=O)Nc2cccc(C(F)(F)F)c2)cc1)S(C)(=O)=O returned LmPK inh 1%, Cycloheximide cs -1, Shiga inhibitor 10, FBPA Giardia inh -1%, NS1 function inh 16µM* and Flu NS1 inh 10.
For CCOc1ccccc1CNC(=O)Cn1ccc2cc(S(=O)(=O)N3CCC(C)CC3)ccc21 the results were LmPK inh -3%, Cycloheximide cs 19, Shiga inhibitor -2, FBPA Giardia inh -10% and NS1 function inh inconclusive.
Screening O=C1C2CCCN2C(c2ccc(F)cc2)N1c1ccc(Cl)cc1 (centres undefined) returned LmPK inh 1%, Cycloheximide cs 4, Shiga inhibitor 17, FBPA Giardia inh 5%, NS1 function inh 4µM* and Flu NS1 inh 15.
COc1ccc(N(C)S(=O)(=O)c2cccc(C(=O)OC(C(=O)Nc3cc(C)cc(C)c3)c3ccccc3)c2)cc1 (centres undefined) was read as LmPK inh 2%, Cycloheximide cs -2, Shiga inhibitor -2, FBPA Giardia inh 1%, NS1 function inh 8.9µM* and Flu NS1 inh 26.
For CCOC(=O)N1CCN(C(=O)CSc2nnc(-c3ccc(C)c(C)c3)o2)CC1 the results were LmPK inh 3%, Cycloheximide cs -2, Shiga inhibitor 9, FBPA Giardia inh 2% and NS1 function inh -8%.
Screening O=C(O)c1ccc2c(c1)C(=O)N([C@H](Cc1ccc(F)cc1)C(=O)O)C2=O returned Cycloheximide cs 5, Shiga inhibitor 15 and FBPA Giardia inh 10%.
